Data on 40 compounds can be found in PubChem BioAssay (Tox21).

Inconclusive results are not listed. Entries that show only a call come without a potency. Calls of active or inactive are those of the source. The call rests on the fitted dose curve; in most records, active means well fitted cell-killing curve with a large enough effect in the repeat runs; inconclusive means weak or mixed curves; inactive means no such curve, though single readings can be large or run the other way.

A short description of this test: qHTS assay to identify small molecule antagonists of the androgen receptor (AR) signaling pathway - cell viability counter screen (AID 743033; further: nearly all actives have a fitted effect of over 45% in size). The settings on record: AR-bla HEK293 viability, CellTiter-Glo luminescence, 16 h; series mostly up to 58.5 µM. An excerpt: National Center for Advancing Translational Sciences [NCATS]
NIH Chemical Genomics Center [NCGC]
U.S. Environmental Protection Agency [EPA]
National Institutes of Environmental Health Sciences [NIEHS]
National Toxicology Program [NTP]
U.S. Food and Drug Administration [FDA]
Androgen receptor (AR), a nuclear hormone receptor, plays a critical role in AR-dependent prostate cancer and other androgen related diseases. Endocrine disrupting chemicals (EDCs) and their interactions with steroid hormone receptors like AR may cause disruption of normal endocrine function as well as interfere with metabolic homeostasis, reproduction, developmental and behavioral functions. To identify the compounds that inhibit AR signaling, GeneBLAzer AR-UAS-bla-GripTite cell line (Invitrogen, Carlsbad, CA, USA) containing a beta-lactamase reporter gene under control of an Upstream Activator Sequence (UAS) stably integrated into HEK293 cells was used to screen the Tox21 10K compound library. The cytotoxicity of the Tox21 compound library against the AR-bla cell line was tested in parallel by measuring the cell viability using CellTiter-Glo assay in the same wells.
Tox21 Assay Protocol Summary:
AR-bla cells were dispensed at 2,000 cells/5 uL of assay medium per well into black wall/clear-bottom 1536-well plates using a Multidrop Combi (ThermoFisher Scientific, Waltham, MA) dispenser. After the assay plates were incubated at a 37C and 5% CO2 for 4 hr, 23 nL of compounds dissolved in DMSO, positive controls or DMSO only was transferred to the assay plate by a Pintool station (Kalypsys, San Diego, CA), followed by addition of 1 uL of agonist (R1881) in culture medium using a Bioraptr Flying Reagent Dispenser (FRD) workstation (Beckman Coulter, Indianapolis, IN, USA). The plates were incubated at a 37C and 5% CO2 for 16 h. After 1 uL of LiveBLAzerTM B/G FRET substrate was added using a Bioraptr FRD, the plates were incubated at room temperature for 2 h and fluorescence intensity was measured by an Envision plate reader (PerkinElmer, Shelton, CT). For cell viability readout that measures cytotoxicity, 4 ul/well of CellTiter-Glo reagent was added into the assay plates using a Bioraptr FRD. After 30 min incubation at room temperature, the luminescence intensity in the plates was measured using a ViewLux (PerkinElmer) plate reader.
A general note: Quantitative high-throughput screening tests each substance at several concentrations.
As to `CCCCOc1ccc(N)cc1`, the Potency result is “inactive”.
The entry for `CC(=O)CC/C=C(\C)CC/C=C(\C)CC/C=C(\C)CCC=C(C)C` is “inactive”; for `O=C(O)c1cc(C(=O)O)cc([N+](=O)[O-])c1` it is “inactive”.
Turning to `OCCCO`, the Potency entry was “inactive”.
The result for `CC(C)=CCCC(C)C=O` (stereo not given) reads “inactive”; that for `N#Cc1ccc(CC(=O)c2cccc(C(F)(F)F)c2)cc1`, “inactive”.
On to `Cc1nc(C)c(C)nc1C`, for which the Potency entry was “inactive”.
The result for `COc1cc(C)c(Cc2cnc(N)nc2N)cc1OC` reads “inactive”; that for `Cc1cccc(C)c1NC(=O)CN1CCCC1`, “inactive”; that for `CC(C)(C)c1ccc(CCC=O)cc1`, “inactive”.
The result for `C(/C=C/C=C/Nc1ccccc1)=Nc1ccccc1` reads “inactive”.
In the case of `O=C(O)c1ccccc1[N+](=O)[O-]`, the Potency entry was “inactive”.
The entry for `Cc1ccc(NC=O)c(C)c1` is “inactive”; for `CO[C@@H]1[C@@H](O[C@@H]2O[C@H](C)[C@@H](O[C@H]3C[C@@](C)(O)[C@@H](O)[C@H](C)O3)[C@H](N(C)C)[C@H]2O)[C@@H](CC=O)C[C@@H](C)[C@@H](O[C@@H]2CC[C@H](N(C)C)[C@@H](C)O2)/C=C/C=C/C[C@@H](C)OC(=O)C[C@H]1OC(C)=O` it is “inactive”; for `O=C(OCCOCCOCCOC(=O)c1ccccc1)c1ccccc1` it is “inactive”.
As for `Cc1nc2sccn2c(=O)c1CCN1CCC(=C(c2ccc(F)cc2)c2ccc(F)cc2)CC1`, the Potency result is “inactive”.
Turning to `C=CC(=O)OCCCCCCCCCC`, the Potency entry was “inactive”.
On to `O=C(OC1C[C@H]2CC[C@@H](C1)[N+]21CCCC1)C(O)(c1ccccc1)c1ccccc1` (stereo not given in full), for which the Potency entry is “inactive”.
Regarding `Clc1cc(Cl)c2c(c1)N=C1CCCCCN1C2`, the Potency entry was “inactive”.
As to `O=C(Cl)c1cc(Cl)cc(Cl)c1`, the Potency result is “inactive”.
The result for `CC(C)=CCC[C@H](C)CCO` reads “inactive”; that for `CCCCCCCCCCCCCCCCN`, “inactive”.
The result for `CC(C)C/C=C(\C=O)c1ccccc1` reads “inactive”; that for `C/C(=C\C(C)CC(C)CC(C)C)C1CC(=O)OC1=O` (stereo not given), “inactive”; that for `CC(CN=Cc1ccccc1O)N=Cc1ccccc1O` (stereo not given), “inactive”.
Turning to `[O-][n+]1ccc(Cl)cc1`, the Potency result is “inactive”.
As for `Nc1ccccc1Nc1ccccc1`, the Potency entry was “inactive”.
With `CCCCOC(=O)C(C)Oc1ccc(Oc2ccc(C(F)(F)F)cn2)cc1` (stereo not given), the Potency result is “inactive”.
The entry for `CCC1=C(C)CN(C(=O)NCCc2ccc(S(=O)(=O)NC(=O)NC3CCC(C)CC3)cc2)C1=O` (stereo not given) is “inactive”; for `Cc1ccc2ccccc2c1[N+](=O)[O-]` it is “inactive”.
`CC(=O)S[C@H](C(=O)N[C@H]1Cc2ccccc2[C@H]2CCC[C@@H](C(=O)O)N2C1=O)C(C)C`: the Potency result was “inactive”.
For the compound `C=CC(C)(O)CC/C=C(/C)CCC=C(C)C` (stereo not given), the Potency result was “inactive”.
In the case of `CCCCCCCCCCCCCCCCC(=O)O`, the Potency result is “inactive”.
As to `CCn1nc(Cc2ccccc2)cc1C1CCN(C[C@H]2C[C@H](N(C)[C@@H](C(=O)O)C(C)C)C[C@@H]2c2cccc(F)c2)CC1`, the Potency result was “inactive”.
The result for `O=C(Nc1ccc2c(c1)Cc1ccccc1-2)C(F)(F)F` reads “inactive”; that for `CCCCCCCCCCCC(=O)OCC`, “inactive”.
Regarding `CCC(CC)C(=O)O`, the Potency entry is “inactive”.
With `Cc1ccccc1CCO`, the Potency entry is “inactive”.
The entry for `COc1ccc(/C=C/S(=O)(=O)NC(=O)c2ccc(C)cc2Cl)cc1` is “inactive”; for `CC(C)(C)N` it is “inactive”.
